The values that follow come from PubChem BioAssay (EPA / NIEHS).

Inconclusive results are not listed. Activity calls are given as the source filed them. How the source made its calls: active means hit-call score of the fitted dose curve at least 0.9, where 1 is the maximum; inconclusive means response in the unintended direction; inactive means score below 0.9.

Test [1] deals with human Leukotriene B4 Receptor 1 (LTB4-BLT1), LTB4R (gene 1241) (UniProt Q15722). Description: NVS_GPCR_hLTB4_BLT1: NovaScreen (NVS) G Protein-Coupled Receptor Assay for human Leukotriene B4 Receptor 1 (LTB4-BLT1) (AID 2283271). A digest of the protocol: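 Cell-free human neutrophil receptor preparation, 1 h exposure, radioligand binding read by filter scintillation counting. Single 25 uM duplicate screen, then concentration series topping at 50 uM; binding loss scored against DMSO baseline.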

The target of test [2] is Muscarinic acetylcholine receptor M5 (Homo sapiens) (UniProt P08912). Description: NVS_GPCR_hM5: NovaScreen (NVS) G Protein-Coupled Receptor Assay for human Muscarinic, M5 Receptor (AID 2283275). A digest of the protocol:
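Chemicals passing a primary duplicate screen at 25 uM were run as singleton concentration series, maximum 50 uM. Displacement of a specific radioligand from CHO-extracted receptor was read by filter scintillation after 1 h, relative to DMSO.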

The target in test [3] is human Opioid Receptor Delta 1 (Opiate D1), OPRD1 (gene 4985) (UniProt P41143). Description: NVS_GPCR_hOpiate_D1: NovaScreen (NVS) G Protein-Coupled Receptor Assay for human Opioid Receptor Delta 1 (Opiate D1) (AID 2283280). In a few lines: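 Membrane preparations from CHO cells bearing the human receptor were incubated 1 h with test chemical, and bound radioligand was counted after filtration. Actives from 25 uM duplicate screening were retested in concentration-response.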

For test [4], the target named is human Thromboxane A2 Receptor (TXA2), TBXA2R (gene 6915) (UniProt P21731). The test can be described thus: NVS_GPCR_hTXA2: NovaScreen (NVS) G Protein-Coupled Receptor Assay for human Thromboxane A2 Receptor (TXA2) (AID 2283282).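 Further: actives reduce bound radioligand signal relative to DMSO baseline.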 In a few lines:
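Human platelet membranes tested for radioligand displacement by filtration and scintillation counting 1 h post-dose. Screened in duplicate at 25 uM; activity fitted as signal loss relative to DMSO.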

Test [5] has as its target human Vasopressin 1A Receptor (V1A), AVPR1A (gene 552) (UniProt P37288). The test can be described thus: NVS_GPCR_hV1A: NovaScreen (NVS) G Protein-Coupled Receptor Assay for human Vasopressin 1A Receptor (V1A) (AID 2283284). A digest of the protocol:
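Single-concentration duplicate screen at 25 uM, with concentration-response follow-up (top 50 uM) for actives. The assay measured displacement of a radioligand from human platelet-derived receptor after 1.5 h, detected by filtration and scintillation counting.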

Test [6] concerns rabbit Platelet Activating Factor Receptor (PAF), gene 100354046. Description: NVS_GPCR_rabPAF: NovaScreen (NVS) G Protein-Coupled Receptor Assay for rabbit Platelet Activating Factor Receptor (PAF) (AID 2283287). In a few lines: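 Rabbit platelet membrane preparation; radioligand displacement read by filter-based scintillation counting 1 h after dosing, loss of signal versus DMSO. Primary screen in duplicate at 25 uM, actives followed up in concentration series.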

For test [7], the target named is human Opioid Receptor Mu (Opiate Mu), OPRM1 (gene 4988) (UniProt P35372). Description: NVS_GPCR_hOpiate_mu: NovaScreen (NVS) G Protein-Coupled Receptor Assay for human Opioid Receptor Mu (Opiate Mu) (AID 2283290).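 Further: hits lower bound tracer signal versus DMSO meaning displacement of the ligand.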 A digest of the protocol:
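Here, radioligand binding to CHO-extracted receptor was measured after 2.5 h using filter-based scintillation detection. Initial single-concentration screening used 25 uM in duplicate with plate controls; confirmed actives went to concentration-response testing.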

The target of test [8] is human Neuropeptide Receptor Y1 (NPY1), NPY1R (gene 4886) (UniProt P25929). The test can be described thus: NVS_GPCR_hNPY1: NovaScreen (NVS) G Protein-Coupled Receptor Assay for human Neuropeptide Receptor Y1 (NPY1) (AID 2283276). In a few lines:
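Displacement of specific radioligand from NPY1 receptor of SK-N-MC origin, read by filtration and scintillation after 1 h. Compounds first tested at 25 uM in duplicate, then actives in concentration series; signal loss relative to DMSO.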

The target of test [9] is human Orphanin, Opioid Related Nociceptin Receptor 1 (ORL1), OPRL1 (gene 4987) (UniProt P41146). Description: NVS_GPCR_hORL1: NovaScreen (NVS) G Protein-Coupled Receptor Assay for human Orphanin, Opioid Related Nociceptin Receptor 1 (ORL1) (AID 2283283). A digest of the protocol: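 Cell-free binding using HEK293-derived receptor protein: radioligand displacement measured by filter scintillation 1 hour after dosing. Primary testing at 25 uM in duplicate, followed by singleton concentration series up to 50 uM; DMSO served as negative control.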

Test [10] deals with rat Serotonin, 5-Hydroxytryptamine Receptor 1 (5HT1), Non-Selective Binding, Htr1a (gene 24473) (UniProt P19327). The test can be described thus: NVS_GPCR_r5HT1_NonSelective: NovaScreen (NVS) G Protein-Coupled Receptor Assay for rat Serotonin, 5-Hydroxytryptamine Receptor 1 (5HT1), Non-Selective Binding (AID 2283286). In a few lines: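 Binding of a radioligand to rat cortex membranes is read by filtration and scintillation counting after 1 h. Compounds were screened at 25 uM in duplicate. Actives were then titrated to a top of 50 uM. DMSO is the baseline.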

Test [11] concerns the target Muscarinic acetylcholine receptor M3 (Homo sapiens) (UniProt P20309). Description: NVS_GPCR_hM3: NovaScreen (NVS) G Protein-Coupled Receptor Assay for human Muscarinic, M3 Receptor (AID 2283272). In a few lines:
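Radioligand displacement binding on human M3 receptor in CHO-derived membranes, 1 h incubation, filter-based scintillation counting. Primary screen in duplicate at 25 uM; actives followed up in concentration series; loss of signal versus DMSO.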

Test [12] has as its target Muscarinic acetylcholine receptor M1 (Homo sapiens) (UniProt P11229). The test can be described thus: NVS_GPCR_hM1: NovaScreen (NVS) G Protein-Coupled Receptor Assay for human Muscarinic, M1 Receptor (AID 2283270). A digest of the protocol:
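Actives from a duplicate 25 uM single-point screen were retested in concentration series. Binding measured as displacement of a radioligand from CHO-derived receptor preparation, 1 h incubation, filtration and scintillation counting, analysed as signal loss against DMSO.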

Test [13] has as its target human Muscarinic, M4 Receptor, CHRM4 (gene 1132) (UniProt P08173). The test can be described thus: NVS_GPCR_hM4: NovaScreen (NVS) G Protein-Coupled Receptor Assay for human Muscarinic, M4 Receptor (AID 2283274). A digest of the protocol: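 Filter-based scintillation counting of radioligand bound to CHO-expressed human M4 preparations after 1 h; loss of signal fitted versus DMSO. Initial duplicate testing at 25 uM, concentration-response follow-up for actives.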

Test [14] deals with 5-hydroxytryptamine receptor 2C (pig). The test can be described thus: NVS_GPCR_p5HT2C: NovaScreen (NVS) G Protein-Coupled Receptor Assay for pig Serotonin, 5-Hydroxytryptamine Receptor 2C (5HT2C) (AID 2283288). A digest of the protocol: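 Radioligand displacement on membranes from pig choroid plexus, detected by filter scintillation counting after 1 h. Tested first at a single 25 uM in duplicate, then in concentration-response for actives; DMSO served as baseline.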

The target in test [15] is guinea pig Bradykinin Receptor B2 (BK2), BDKRB2 (gene 100135486) (UniProt O70526). Description: NVS_GPCR_gBK2: NovaScreen (NVS) G Protein-Coupled Receptor Assay for guinea pig Bradykinin Receptor B2 (BK2) (AID 2283292). In a few lines:
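Guinea pig ileum membrane preparation incubated 1 h with radioligand and test chemical; bound counts measured after filtration. Primary duplicate screening at 25 uM, then singleton concentration series with a 50 uM top dose; DMSO as baseline.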

Sequence of rat Serotonin, 5-Hydroxytryptamine Receptor 1 (5HT1), Non-Selective Binding, Htr1a (gene 24473) (P19327 whole entry, looked up): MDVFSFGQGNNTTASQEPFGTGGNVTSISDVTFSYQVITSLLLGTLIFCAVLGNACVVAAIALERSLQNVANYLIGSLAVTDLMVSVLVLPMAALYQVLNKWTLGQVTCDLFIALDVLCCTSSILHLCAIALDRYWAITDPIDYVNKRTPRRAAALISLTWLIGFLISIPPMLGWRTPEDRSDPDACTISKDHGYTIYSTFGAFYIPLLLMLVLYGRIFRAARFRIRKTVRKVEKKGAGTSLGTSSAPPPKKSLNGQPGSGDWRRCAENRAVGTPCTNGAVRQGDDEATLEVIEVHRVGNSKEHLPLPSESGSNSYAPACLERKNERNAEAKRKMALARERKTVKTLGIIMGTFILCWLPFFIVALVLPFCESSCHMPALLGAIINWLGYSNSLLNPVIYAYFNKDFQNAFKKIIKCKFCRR
Sequence of human Opioid Receptor Mu (Opiate Mu), OPRM1 (gene 4988) (P35372 whole entry, looked up): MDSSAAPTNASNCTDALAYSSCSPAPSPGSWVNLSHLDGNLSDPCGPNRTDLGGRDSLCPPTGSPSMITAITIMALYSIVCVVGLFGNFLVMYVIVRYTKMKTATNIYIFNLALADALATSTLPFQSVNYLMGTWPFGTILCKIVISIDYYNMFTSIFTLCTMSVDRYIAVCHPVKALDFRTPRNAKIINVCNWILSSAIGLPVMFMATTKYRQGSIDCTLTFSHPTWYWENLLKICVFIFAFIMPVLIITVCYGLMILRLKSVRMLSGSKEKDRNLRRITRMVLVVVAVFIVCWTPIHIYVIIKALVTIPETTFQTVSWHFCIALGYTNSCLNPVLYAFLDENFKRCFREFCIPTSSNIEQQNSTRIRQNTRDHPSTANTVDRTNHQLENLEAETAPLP
Sequence of Muscarinic acetylcholine receptor M5 (Homo sapiens) (P08912 whole entry, looked up): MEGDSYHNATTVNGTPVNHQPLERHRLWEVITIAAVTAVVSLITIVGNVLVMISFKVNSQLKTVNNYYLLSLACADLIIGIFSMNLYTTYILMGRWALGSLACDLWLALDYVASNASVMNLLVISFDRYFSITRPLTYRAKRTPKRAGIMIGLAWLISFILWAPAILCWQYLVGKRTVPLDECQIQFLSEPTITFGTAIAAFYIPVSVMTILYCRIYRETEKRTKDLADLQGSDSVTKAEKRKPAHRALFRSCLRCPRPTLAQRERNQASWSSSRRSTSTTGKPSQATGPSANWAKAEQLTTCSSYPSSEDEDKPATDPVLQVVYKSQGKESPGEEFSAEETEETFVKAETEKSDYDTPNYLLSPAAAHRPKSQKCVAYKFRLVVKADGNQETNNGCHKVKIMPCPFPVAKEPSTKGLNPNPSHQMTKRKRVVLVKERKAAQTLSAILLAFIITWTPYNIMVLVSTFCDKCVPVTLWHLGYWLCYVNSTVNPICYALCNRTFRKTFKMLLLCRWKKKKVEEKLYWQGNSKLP
Sequence of human Opioid Receptor Delta 1 (Opiate D1), OPRD1 (gene 4985) (P41143 whole entry, looked up): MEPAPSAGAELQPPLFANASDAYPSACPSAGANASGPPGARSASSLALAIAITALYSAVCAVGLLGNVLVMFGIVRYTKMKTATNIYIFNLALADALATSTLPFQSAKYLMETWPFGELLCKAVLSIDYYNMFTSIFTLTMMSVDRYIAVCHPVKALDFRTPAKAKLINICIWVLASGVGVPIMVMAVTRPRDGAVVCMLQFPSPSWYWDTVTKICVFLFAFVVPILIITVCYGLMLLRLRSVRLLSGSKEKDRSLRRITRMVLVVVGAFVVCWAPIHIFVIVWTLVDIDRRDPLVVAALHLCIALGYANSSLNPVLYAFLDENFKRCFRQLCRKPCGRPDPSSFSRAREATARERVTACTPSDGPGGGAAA
Sequence of human Thromboxane A2 Receptor (TXA2), TBXA2R (gene 6915) (P21731 whole entry, looked up): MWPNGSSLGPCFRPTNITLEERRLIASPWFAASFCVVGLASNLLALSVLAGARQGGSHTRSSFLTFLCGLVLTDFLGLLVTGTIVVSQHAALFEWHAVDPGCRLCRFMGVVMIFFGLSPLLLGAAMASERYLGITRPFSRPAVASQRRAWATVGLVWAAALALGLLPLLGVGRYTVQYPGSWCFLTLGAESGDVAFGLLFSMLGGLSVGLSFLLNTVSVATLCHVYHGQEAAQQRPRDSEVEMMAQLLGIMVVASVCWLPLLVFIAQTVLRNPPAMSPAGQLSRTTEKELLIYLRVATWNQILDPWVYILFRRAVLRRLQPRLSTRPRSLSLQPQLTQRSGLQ
Sequence of human Leukotriene B4 Receptor 1 (LTB4-BLT1), LTB4R (gene 1241) (Q15722 whole entry, looked up): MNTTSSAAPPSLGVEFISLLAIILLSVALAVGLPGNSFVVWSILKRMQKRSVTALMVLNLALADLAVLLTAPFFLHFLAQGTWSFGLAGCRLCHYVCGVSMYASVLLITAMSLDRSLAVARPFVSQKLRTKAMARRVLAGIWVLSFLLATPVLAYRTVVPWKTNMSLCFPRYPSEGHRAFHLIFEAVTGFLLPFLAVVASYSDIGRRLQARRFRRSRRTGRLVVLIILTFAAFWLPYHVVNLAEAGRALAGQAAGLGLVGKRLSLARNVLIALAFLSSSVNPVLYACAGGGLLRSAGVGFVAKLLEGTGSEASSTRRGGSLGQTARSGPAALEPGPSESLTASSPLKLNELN
Sequence of human Neuropeptide Receptor Y1 (NPY1), NPY1R (gene 4886) (P25929 whole entry, looked up): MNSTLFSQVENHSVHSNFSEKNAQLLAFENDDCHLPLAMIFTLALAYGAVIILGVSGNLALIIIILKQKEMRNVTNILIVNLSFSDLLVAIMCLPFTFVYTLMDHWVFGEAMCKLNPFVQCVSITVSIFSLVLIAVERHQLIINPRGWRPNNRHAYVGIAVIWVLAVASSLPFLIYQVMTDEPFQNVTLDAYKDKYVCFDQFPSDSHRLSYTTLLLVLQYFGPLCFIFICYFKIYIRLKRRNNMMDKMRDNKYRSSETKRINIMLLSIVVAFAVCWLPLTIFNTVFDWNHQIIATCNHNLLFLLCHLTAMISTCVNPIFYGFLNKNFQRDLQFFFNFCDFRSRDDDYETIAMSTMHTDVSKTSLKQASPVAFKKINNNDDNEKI
Sequence of guinea pig Bradykinin Receptor B2 (BK2), BDKRB2 (gene 100135486) (O70526 whole entry, looked up): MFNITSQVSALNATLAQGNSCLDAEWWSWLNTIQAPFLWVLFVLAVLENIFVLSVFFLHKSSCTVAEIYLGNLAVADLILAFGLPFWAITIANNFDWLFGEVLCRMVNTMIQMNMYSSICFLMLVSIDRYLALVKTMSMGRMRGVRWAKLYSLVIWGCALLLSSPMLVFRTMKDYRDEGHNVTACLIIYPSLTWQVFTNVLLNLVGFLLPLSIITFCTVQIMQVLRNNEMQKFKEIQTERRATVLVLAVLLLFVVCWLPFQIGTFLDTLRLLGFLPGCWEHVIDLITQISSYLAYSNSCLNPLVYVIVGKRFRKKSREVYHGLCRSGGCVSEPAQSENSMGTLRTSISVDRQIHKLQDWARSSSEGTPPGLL
Sequence of human Vasopressin 1A Receptor (V1A), AVPR1A (gene 552) (P37288 whole entry, looked up): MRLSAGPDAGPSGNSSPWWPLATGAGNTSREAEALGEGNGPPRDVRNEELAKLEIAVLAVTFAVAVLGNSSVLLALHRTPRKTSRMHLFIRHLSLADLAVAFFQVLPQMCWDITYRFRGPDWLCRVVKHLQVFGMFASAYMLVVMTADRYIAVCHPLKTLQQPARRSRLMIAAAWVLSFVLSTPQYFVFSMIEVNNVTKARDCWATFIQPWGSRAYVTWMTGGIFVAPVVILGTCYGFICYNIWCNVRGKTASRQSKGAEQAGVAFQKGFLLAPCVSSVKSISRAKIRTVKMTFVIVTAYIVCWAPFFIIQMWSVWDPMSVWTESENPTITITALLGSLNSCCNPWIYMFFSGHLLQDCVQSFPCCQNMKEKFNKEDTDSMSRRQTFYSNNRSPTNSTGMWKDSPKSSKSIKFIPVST
Sequence of Muscarinic acetylcholine receptor M1 (Homo sapiens) (P11229 whole entry, looked up): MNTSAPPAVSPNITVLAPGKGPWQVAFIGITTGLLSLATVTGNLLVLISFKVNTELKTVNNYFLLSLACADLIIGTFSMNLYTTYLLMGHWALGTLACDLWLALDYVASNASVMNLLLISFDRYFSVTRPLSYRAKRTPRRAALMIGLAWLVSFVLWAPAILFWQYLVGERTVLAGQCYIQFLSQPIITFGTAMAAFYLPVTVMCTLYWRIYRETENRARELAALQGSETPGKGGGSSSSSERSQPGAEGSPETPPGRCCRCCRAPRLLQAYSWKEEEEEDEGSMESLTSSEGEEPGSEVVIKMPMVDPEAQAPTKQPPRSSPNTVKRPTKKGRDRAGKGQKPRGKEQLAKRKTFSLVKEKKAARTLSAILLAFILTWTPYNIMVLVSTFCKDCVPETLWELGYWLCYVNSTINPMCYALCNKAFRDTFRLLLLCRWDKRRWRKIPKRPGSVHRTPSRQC
Sequence of human Muscarinic, M4 Receptor, CHRM4 (gene 1132) (P08173 whole entry, looked up): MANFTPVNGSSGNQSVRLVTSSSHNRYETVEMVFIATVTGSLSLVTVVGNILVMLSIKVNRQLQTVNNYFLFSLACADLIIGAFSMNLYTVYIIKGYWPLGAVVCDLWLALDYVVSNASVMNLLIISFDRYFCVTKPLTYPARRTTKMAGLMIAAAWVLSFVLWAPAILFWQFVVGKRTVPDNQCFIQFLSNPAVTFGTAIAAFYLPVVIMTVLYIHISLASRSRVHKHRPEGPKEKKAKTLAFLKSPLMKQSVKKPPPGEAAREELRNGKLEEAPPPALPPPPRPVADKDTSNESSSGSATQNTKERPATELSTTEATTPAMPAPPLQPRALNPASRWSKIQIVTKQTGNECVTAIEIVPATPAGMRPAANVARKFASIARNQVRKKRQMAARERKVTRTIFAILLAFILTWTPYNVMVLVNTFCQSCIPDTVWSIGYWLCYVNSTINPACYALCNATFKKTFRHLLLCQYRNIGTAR
Sequence of human Orphanin, Opioid Related Nociceptin Receptor 1 (ORL1), OPRL1 (gene 4987) (P41146 whole entry, looked up): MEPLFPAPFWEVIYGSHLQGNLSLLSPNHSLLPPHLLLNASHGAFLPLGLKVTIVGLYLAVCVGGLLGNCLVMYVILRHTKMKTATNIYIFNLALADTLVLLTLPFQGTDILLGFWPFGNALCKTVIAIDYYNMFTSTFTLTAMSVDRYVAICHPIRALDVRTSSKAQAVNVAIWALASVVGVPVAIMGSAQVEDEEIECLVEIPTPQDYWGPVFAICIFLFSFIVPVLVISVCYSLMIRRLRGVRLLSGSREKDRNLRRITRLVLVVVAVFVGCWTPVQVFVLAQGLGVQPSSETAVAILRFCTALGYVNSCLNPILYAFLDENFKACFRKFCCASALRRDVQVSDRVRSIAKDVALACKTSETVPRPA

In the case of `CCN(Cc1cccnc1)C(=O)c1cccc(Cl)c1[C@]1(C)C(=O)N(Cc2ccc(OC)cc2OC)c2ccc(Cl)cc21`, the AC50 (in general, the midpoint of the concentration-response curve, whichever way the signal moves) is 1.49 µM (active) in test [1]; 4.06 µM (active) in test [2]; 2.01 µM (active) in test [3]; 6.61 µM (active) in test [4]; 1.68 µM (active) in [6]; 1.48 µM (active) in test [7]. Also, the molecule was called inactive in test [5].
For the molecule `O=c1[nH]sc2ccccc12`, the concentration at half-maximal activity (AC50) in [8] is 4.62 µM (active); in test [9], 3.2 µM (active); in test [10], 40.4 µM (active). Besides, the molecule was called inactive in test [7].
`COc1cccc([C@H](O)C2CCN(CCc3ccc(F)cc3)CC2)c1OC`: the molecule was classed as inactive in [11] and in [2]. The values for the AC50 in [10] and in test [7] were 25 µM (active) and 12.6 µM (active), respectively.
Consider `Cc1ccc2oc(CN(Cc3ccccc3)C(=O)Nc3c(F)cc(F)cc3F)c(-c3ccc(Cl)cc3)c2c1`, for which, in [1], the result was inactive.
On to `COc1cc(C(=O)NC2CCN(C)CC2)ccc1Nc1ncc2c(n1)N(C1CCCC1)CC(F)(F)C(=O)N2C`, for which the AC50 was 5.54 µM (active) in [12]; 16.7 µM (active) in test [13]; 11.9 µM (active) in [2]; 0.76 µM (active) in [6]; 3.34 µM (active) in [14]; 17.4 µM (active) in [7]. The half-maximal activity concentration (AC50) in [15] was 2.81 µM (active). Moreover, in [10], the result was inactive.
With `CC[C@H](NC(=O)c1cc(F)ccc1NS(=O)(=O)c1cccc2cccnc12)c1ccccc1`, the molecule was classed as inactive in [3] and in test [7].
For `CC[C@@H]1C[C@H](N(Cc2cc(C(F)(F)F)cc(C(F)(F)F)c2)C(C)=O)c2cc(C(F)(F)F)ccc2N1C(=O)OC(C)C`, the result in [10] and in test [6] was inactive.
Turning to `O=C1O[C@H]([C@@H](O)CO)C(O)=C1O`, the concentration at half-maximal activity (AC50) in test [4] was 8.76 µM (active).
For the molecule `CC1=CC(=O)/C(=C(/C)O)C(=O)O1`, the molecule was called inactive in [10].
